From PubChem BioAssay
a7 integrin act: integrin-mediated muscular dystrophy alleviation activation; alpha7betagal myoblasts, beta-gal FDG fluorescence, 48 h; Potency, µM (doses to about 38.3 µM), without a hit: at the highest dose activation, hits mostly activators; hit rate 0.064% among 350,000; AID 624291;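 further: potency means the concentration at half of the fitted maximal effect; 100% = response of the positive control SU9516; nearly all actives have a fitted effect of over 60% in size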
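Alpha7betagal+/- myoblasts (passage 13) were plated 16-24 hr, then exposed to compounds (1:260 dilution of DMSO stock) for 48 hours at 37C. After MPER lysis, β-galactosidase reporter activity was read as FDG fluorescence (ex 480/em 540) after 30 minutes.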
S2 tox: viability counter-screen for ATXN expression inhibitors; S2 cells (HEK-293 line with an ATXN2-luciferase reporter) viability, CellTiter-Fluor protease fluorescence, 24 h; Potency, µM (top dose mostly 56.7 µM), hits mostly cytotoxic; hit rate 0.49% among 400,000; AID 651635; further: potency means the concentration at half of the fitted maximal effect; nearly all actives have a fitted effect of over 40% in size
DRD3 antagonist: blocks the human D3 dopamine receptor; max response, negative = inhibition, %; D3R cells, DiscoveRx beta-arrestin luminescence, antagonist mode; stronger effect = lower value; hit rate 2.5% among 360,000; in the data active means max response below about -50%; inconclusive means no clear call, values can overlap the other calls; further: on the % scale 0 is the no-effect control and ±100 the full control effect
Target sequence (P35462 whole entry, looked up): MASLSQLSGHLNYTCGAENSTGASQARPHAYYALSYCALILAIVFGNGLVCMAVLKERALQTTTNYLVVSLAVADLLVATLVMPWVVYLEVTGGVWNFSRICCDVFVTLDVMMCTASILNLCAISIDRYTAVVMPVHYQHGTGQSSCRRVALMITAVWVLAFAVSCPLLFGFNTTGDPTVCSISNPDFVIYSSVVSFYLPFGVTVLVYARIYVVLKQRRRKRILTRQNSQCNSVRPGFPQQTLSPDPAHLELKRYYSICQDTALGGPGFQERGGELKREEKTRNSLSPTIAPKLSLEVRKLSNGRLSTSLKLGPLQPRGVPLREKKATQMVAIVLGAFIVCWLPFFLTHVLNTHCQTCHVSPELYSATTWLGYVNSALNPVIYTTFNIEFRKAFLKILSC
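Cells plated overnight at 1500 cells/well, then exposed to library compounds with dopamine controls for 90 minutes at 37 degrees C. DiscoveRx reagent added for 30–60 minutes at room temperature; luminescence read, quantitative HTS format.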
DRD3 agonist: D3 dopamine receptor (human) agonism; P35462; D3R DiscoveRx beta-arrestin cells, luminescence, 90 min; max activation, %; hit rate 0.58% among 410,000; in the data active means max activation above about 30%; further: 0% is about no effect
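Agonist-mode cell screen: cells plated at 1500/well and incubated overnight at 37 °C, then exposed to library compounds for 90 min at 37 °C. Detection reagent was added for 30–60 min at room temperature, and luminescence was read.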
ATXN2 expr inh: inhibitors of ATXN2 expression; hit rate 0.72% among 360,000; HEK-293 ATXN2-luciferase reporter, luminescence, 24 h; Potency, µM (doses to about 57 µM), for inactives: top-dose activity change, negative = inhibition, actives largely listed as inhibitors; further: potency means the concentration at half of the fitted maximal effect; on the % scale 0 is the no-effect control and ±100 the full control effect; nearly all actives have a fitted effect of over 55% in size
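ATXN2-luciferase reporter cells (luciferase flanked by upstream and downstream ATXN2 gene portions) were treated 24 h at 37 °C with compounds at up to 57 uM. SteadyGlo luminescence gave expression; GF-AFC fluorescence gave viability.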
IL1B secr inh: inflammasome signaling inhibition, IL-1 beta readout. THP-1 LPS/ATP IL-1B secretion, AlphaLISA, 16 h; stronger effect = lower value. activity change, % at 57.5 µM. hit rate 4.7% among 360,000. AID 743279; in the data active means activity change below about -50%; inconclusive means mostly about -30% to -49%; further: on the % scale 0 is the no-effect control and ±100 the full control effect
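THP-1 cells pretreated 1 hr with compounds (up to 57.5 uM final), then stimulated with LPS (250 ng/mL final) plus ATP (1.25 mM final); secreted IL-1B measured by AlphaLISA after 16 hr, decreased signal indicating inhibition.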
Numbers without * were called inactive. Hits are enriched below; roughly 7% of the tested compounds scored in any of these assays. Unless noted, the call rests on the fitted dose curve; in most records, active means well fitted curve in the direction sought with a large enough effect; inconclusive means small, poorly fitted or top-dose-only effect, or another doubt; inactive means no such curve, though single readings can be large; an effect the other way counts as inactive or inconclusive.

`Cc1ccc(S(=O)(=O)N2CCC(c3nnc(-c4cccc(C)c4)o3)CC2)cc1` gave S2 tox 7.9µM*, DRD3 agonist -1 and ATXN2 expr inh 5.6µM*.
Screening CCC(C(=O)NC1CCCCC1)n1nc(C)c2c(C)n(-c3ccccc3)nc2c1=O (centres undefined) returned a7 integrin act -4%, S2 tox inconclusive, DRD3 antagonist 6, DRD3 agonist -4, ATXN2 expr inh 6% and IL1B secr inh -69*.
Screening CCCSc1ccc(-c2nn(-c3ccccc3)cc2/C=C(/C#N)C(=O)NCCCOC)cc1 returned a7 integrin act 8%, DRD3 antagonist 3, DRD3 agonist -10, ATXN2 expr inh -14% and IL1B secr inh 0.
COc1ccccc1OCc1ccc(C(=O)N2N=C(C(F)F)CC2(O)C(F)F)o1 (centres undefined) was read as a7 integrin act 15%, S2 tox inactive, DRD3 antagonist 3, DRD3 agonist 4, ATXN2 expr inh 14% and IL1B secr inh -4.
`C=C1CCC[C@]2(C)C[C@H]3OC(=O)C(CNC(C)CC)[C@H]3CC12` (some centres undefined) gave a7 integrin act -71%, S2 tox inconclusive, DRD3 antagonist -27, DRD3 agonist -6 and IL1B secr inh -96*.
Screening COCCNC(=O)CN(C(=O)c1ccc(N2CCCC2)nc1)c1ccc(Cl)cc1 returned a7 integrin act -15%, S2 tox inactive, DRD3 antagonist -17, DRD3 agonist 4, ATXN2 expr inh 3% and IL1B secr inh 23.
For CC(Oc1ccccc1)c1ccnc(N)n1 (centres undefined) the results were a7 integrin act 4%, S2 tox inactive, DRD3 antagonist 1, DRD3 agonist -1, ATXN2 expr inh 19% and IL1B secr inh -7.
Cc1cc(C)nc(NC(N)=NCCc2ccccc2)n1 was read as a7 integrin act -62%, S2 tox inactive, DRD3 antagonist 4, DRD3 agonist 1, ATXN2 expr inh inconclusive and IL1B secr inh -95*.
For COc1ccc(-c2cc(C(=O)N3CCCCC3)c3ccccc3n2)cc1OC the results were a7 integrin act -11%, S2 tox inactive, DRD3 antagonist -14, DRD3 agonist -1, ATXN2 expr inh 2% and IL1B secr inh -69*.
For COC(=O)c1nn(-c2ccccc2)c(-c2ccccc2)c1C(=O)c1ccccc1 the results were a7 integrin act -22%, S2 tox inactive, DRD3 antagonist -3, DRD3 agonist 0, ATXN2 expr inh 0% and IL1B secr inh 9.
`C=C1C(=O)[C@]23C[C@H]1CC[C@H]2[C@]1(C)[C@@H](OC(C)=O)CC[C@@](C)(C(=O)O)[C@H]1C[C@@H]3OC(C)=O` gave S2 tox inconclusive, DRD3 antagonist -2, DRD3 agonist -3, ATXN2 expr inh 18µM* and IL1B secr inh -99*.
`Cc1cccc(C(C)(C)C)c1OCCCCN1CCCC1` gave a7 integrin act 0%, S2 tox inconclusive, DRD3 antagonist -17, DRD3 agonist -13, ATXN2 expr inh -23% and IL1B secr inh -21.
COc1cc2c(cc1OC)CN(CCC(C)c1ccc(Cl)cc1)CC2 (centres undefined) was read as a7 integrin act -52%, S2 tox inactive, DRD3 antagonist -91*, DRD3 agonist -14, ATXN2 expr inh -23% and IL1B secr inh -21.
Screening O=C(CN1C(=O)NC(c2ccccc2)(c2ccccc2)C1=O)NCc1ccc(F)cc1 returned a7 integrin act -4%, S2 tox inactive, DRD3 antagonist 0, DRD3 agonist 2, ATXN2 expr inh -8% and IL1B secr inh -55*.
Cc1ccccc1Nc1nnc(SCC(=O)N(C)C2CCS(=O)(=O)C2)s1 (centres undefined) was read as a7 integrin act -18%, S2 tox inactive, DRD3 antagonist 4, DRD3 agonist 9, ATXN2 expr inh 4% and IL1B secr inh 3.
`CCN(CC)C(=O)C1CCCN(c2ccc([N+](=O)[O-])cc2/C=N/NC(=O)c2ccc([N+](=O)[O-])cc2)C1` (centres undefined) gave a7 integrin act -14%, S2 tox inactive, DRD3 antagonist -79*, DRD3 agonist -7, ATXN2 expr inh -4% and IL1B secr inh -24.
For CCOc1ccc(-c2csc(NC(=O)CSCC(=O)O)n2)c2ccccc12 the results were a7 integrin act -73%, S2 tox inactive, DRD3 antagonist 85, DRD3 agonist 45*, ATXN2 expr inh -8% and IL1B secr inh -8.
`O=C(NCc1ccc2c(c1)OCO2)c1n[nH]c(=O)c2ccccc12` gave a7 integrin act 8%, S2 tox inactive, DRD3 antagonist -7, DRD3 agonist -7, ATXN2 expr inh inconclusive and IL1B secr inh -3.
Screening CCCc1nc(SCC(=O)N2CCc3ccccc3C2)c2ccccc2n1 returned a7 integrin act -49%, S2 tox inactive, DRD3 antagonist 15, DRD3 agonist 17, ATXN2 expr inh inconclusive and IL1B secr inh -72*.
For COC(=O)[C@@H]1CCCN1C(=O)c1c(OC)cc(=O)n2c1CCN(Cc1c(C)[nH]c3ccccc13)CC2 the results were S2 tox inactive.
O=C(NC1CCCC1)c1ccc2nc(-c3ccco3)c(-c3ccco3)nc2c1 was read as a7 integrin act 39%, S2 tox inactive, DRD3 antagonist 8, DRD3 agonist 1, ATXN2 expr inh 89% and IL1B secr inh inconclusive.
COC(=O)C[C@H]1CC[C@@H](NC(=O)Nc2ccc3c(c2)OCO3)[C@@H](CO)O1 was read as DRD3 antagonist -29, DRD3 agonist -13 and IL1B secr inh -12.
Screening Cn1nc(C(=O)Nc2cccc(C(=O)NC3CC3)c2)c2ccccc2c1=O returned a7 integrin act inconclusive, S2 tox inactive, DRD3 antagonist 15, DRD3 agonist 2 and IL1B secr inh -6.
Screening Fc1ccc(-c2ccc(CNCc3ccccn3)o2)cc1 returned a7 integrin act 5%, S2 tox inconclusive, DRD3 antagonist inconclusive, DRD3 agonist -10, ATXN2 expr inh 22% and IL1B secr inh -21.
CCN(CC)Cc1c(C(=O)N/N=C/c2c(Cl)cccc2Cl)nnn1-c1nonc1N was read as a7 integrin act -29%, S2 tox inactive, DRD3 antagonist 13, DRD3 agonist 30*, ATXN2 expr inh 0% and IL1B secr inh 6.
Screening Cn1cc(C(=O)N/N=C/C(Br)=C/c2ccccc2)ccc1=O returned a7 integrin act -61%, DRD3 antagonist 1, DRD3 agonist 1 and IL1B secr inh inconclusive.
CCOC(=O)c1[nH]c(C)c(C(=O)N2CCc3c([nH]c4ccccc34)C2c2ccccn2)c1C (centres undefined) was read as a7 integrin act -35%, S2 tox inconclusive, DRD3 antagonist -13, DRD3 agonist 1, ATXN2 expr inh inconclusive and IL1B secr inh -52*.
N#C/C(=C\c1ccc(N2CCOCC2)o1)C(=O)NCC1CCCO1 (centres undefined) was read as a7 integrin act -5%, S2 tox inactive, DRD3 antagonist -82*, DRD3 agonist -1, ATXN2 expr inh 7% and IL1B secr inh -6.
